# Screening results as filed in PubChem.
# CYP2C19 activ – cytochrome P450 2C19 (human) activation; P33261; recombinant CYP2C19, luciferin-H EGE luminescence; hits give high values; 0 = fully inhibited enzyme, 1 = untreated enzyme; activation factor at 5 µM; 96,000 tested, under 10 active; AID 1025;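 active = activation factor of at least 2 at 5 µM in the primary screen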;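 also: 0 = wells with 2.5 mM tranylcypromine and 1 = vehicle-only wells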
# PLAP activator – activates human placental alkaline phosphatase; purified PLAP enzyme, luminescent substrate read-out; hits give high values; activation fold at 20 µM; 1.2% of 96,000 active; in the data active = activation fold above about 2
# CYP2C19 inh – blocks human cytochrome P450 2C19 | 21% of 96,000 active | inhibition, % at 5 µM | CYP2C19 Supersomes, luciferin-H EGE luminescence, 30 min | P33261;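 active = CYP2C19 inhibition above a set limit at 5 µM in the primary screen, cut at about 50% in these data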;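 also: plate controls were negative control wells for no effect and 2.5 mM tranylcypromine positive control for full effect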
# CYP2C9 act – CYP2C9 (human) activation; P11712; recombinant CYP2C9, luciferin-H conversion, luminescence; hits give high values; factor 1 = untreated enzyme, 0 = blocked; activation factor at 5 µM; 1.4% of 96,000 active;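 active = activation factor of 2 or more for CYP2C9 at a 5 µM dose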;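 also: 0 = sulfaphenazole-blocked wells and 1 = vehicle-only wells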
# Target sequence (P11712 whole entry, looked up): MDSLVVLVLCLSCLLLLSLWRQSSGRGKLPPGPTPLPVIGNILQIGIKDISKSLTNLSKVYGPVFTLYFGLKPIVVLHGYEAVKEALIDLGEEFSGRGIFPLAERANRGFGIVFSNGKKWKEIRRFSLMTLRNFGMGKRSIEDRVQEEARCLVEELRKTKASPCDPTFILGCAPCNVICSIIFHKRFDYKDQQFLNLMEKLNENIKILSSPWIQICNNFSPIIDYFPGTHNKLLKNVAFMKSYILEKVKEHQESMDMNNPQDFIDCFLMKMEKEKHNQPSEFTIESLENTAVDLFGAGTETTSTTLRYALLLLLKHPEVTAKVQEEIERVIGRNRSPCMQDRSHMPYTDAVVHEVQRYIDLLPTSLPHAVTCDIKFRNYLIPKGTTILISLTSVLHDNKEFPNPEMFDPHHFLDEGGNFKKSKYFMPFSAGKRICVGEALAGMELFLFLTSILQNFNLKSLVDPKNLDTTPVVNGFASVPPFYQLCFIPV
# CYP2C9 inhib – blocks human cytochrome P450 2C9; inhibition, % at 5 µM; CYP2C9 Supersomes, luciferin-H conversion, luminescence; 20% of 96,000 active; P11712;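 active = blocking of liver enzyme CYP2C9 beyond about 50% at 5 µM, limit read from the data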
# An asterisk follows results filed as active. A selection: hits, their analogues and other compounds. The true share with any hit is near 31%.
SMILES,CYP2C19 activ,PLAP activator,CYP2C19 inh,CYP2C9 act,CYP2C9 inhib
Cc1ccccc1NS(=O)(=O)c1cc(C(=O)NCCC2=CCCCC2)ccc1C,1.1,1.1,-8,0.9,12
CC(C)c1nc(N2CCOCC2)c(C#N)c2c1CCCC2,0.2,0.9,80*,0.6,42
CCCCOc1ccc(NC2=NC3(CCCC3)N=C(N)N2)cc1,1.1,1.5,-6,1.2,-16
COC(=O)c1cccnc1-n1c(=O)c2cccnc2n(Cc2ccc(Cl)cc2)c1=O,0.4,1.5,59*,0.7,30
Clc1ccccc1C1SCC2Nc3ccccc3CN21 (stereo unspecified),0.1,0.9,87*,0.5,53*
COCC(=O)N(Cc1cc2cc(OC)ccc2[nH]c1=O)c1ccc(C)cc1,0.6,1.5,36,0.4,59*
Cc1onc(-c2ccccc2Cl)c1C(=O)Nc1ccc(-c2cn3cccnc3n2)cc1,1.1,1,-8,1.1,-8
CC1(C)Cc2c(cnn2-c2ccccc2)C(=O)/C1=N\NC(=O)c1ccccc1O,0.5,1,51*,0.8,24
COc1cc(/C=C/C(=O)N2CCN(CC(O)COc3ccccc3)CC2)cc(OC)c1OC (stereo unspecified),1,1.4,2,1.1,-11
C=CCNc1oc(-c2cccs2)nc1C#N,0.3,0.9,72*,1.5,-46
O=C(CCCn1c(=O)c2sccc2n(Cc2ccc(F)cc2)c1=O)NCc1ccco1,0.2,1.1,80*,0.3,69*
CCOC(=O)C1=C(C)N=C2c3ccccc3C(=O)C2C1c1ccccc1 (stereo unspecified),0.8,1,17,0.4,56*
Cc1noc(C)c1CSc1nnc(-c2ccncc2)n1-c1ccc(Cl)c(Cl)c1,0.2,1.7,84*,0.4,59*
CC(=O)c1ncnn1CC(=O)c1ccc(Cl)cc1Cl,0.4,1.4,61*,0.7,32
C/C=C/Cn1c(SCc2ccc(Cl)cc2)nc2c1c(=O)[nH]c(=O)n2C,0.5,0.9,48,0.4,58*
C/C(=N\NC(=O)c1c[nH]c2ccccc12)c1ccc(C)o1,0.6,2.6*,42,0.6,37
COc1ccc(C2OC34CCCCC3C(C#N)(C#N)C2(C#N)C(=N)O4)cc1 (stereo unspecified),0.8,1,16,0.9,10
Cc1nc(CS(=O)(=O)c2ccccc2)cc(Sc2ccc(Cl)cc2Cl)n1,0.7,1.2,32,0.5,50*
O=C(Nc1nccs1)c1cccc(S(=O)(=O)N2CCCCC2)c1,0.1,1.5,94*,0.3,68*
CN(Cc1ccccc1)C(=O)CCn1c(=O)oc2ccccc21,0.1,1,93*,1,-4
CCCN(CCC)CCNS(=O)(=O)c1ccc2c(c1)CCN2C(=O)C1CCC1,0.1,1.7,94*,0.6,40
O=C(COC(=O)C1COc2ccccc2O1)NC(=O)NC1CCCCC1 (stereo unspecified),1,0.8,2,0.9,14
Cc1oc(-c2ccccc2Cl)nc1CS(=O)CC(=O)NCc1cccs1 (stereo unspecified),0.3,1.5,71*,0.3,69*
CCc1nnc(N/N=C/c2c(Cl)cccc2Cl)n1N,0.4,0.8,63*,1.1,-11
Cc1ccccc1NC(=O)CSc1[nH]c(=O)cc(C)c1C#N,0.4,1,63*,0.2,81*
SMILES,CYP2C19 activ,PLAP activator,CYP2C19 inh,CYP2C9 act,CYP2C9 inhib
COc1cc(C(N)=O)cc(Br)c1OC,0.7,0.9,26,0.7,30
CC(O)C(=O)N/N=C/c1cccc(Cl)c1Cl (stereo unspecified),0.9,1.1,8,1.1,-12
Cc1cccc(-c2nc(CS(=O)CC(=O)NCC3CCCO3)c(C)o2)c1 (stereo unspecified),0.9,1.2,10,0.9,6
CCOc1c(Br)ccc2c1sc1nc[nH]c(=O)c12,0,1.5,98*,1.1,-6
CCOC(=O)c1[nH]c(COC(=O)CCOc2ccccc2OC)c(C(=O)OCC)c1C,1,1.2,1,0.9,11
CCOC(=O)Oc1ccc2oc(C)c(C(=O)OCCOC)c2c1,0.8,1.2,15,1,-1
COC(=O)CNC(=O)Cc1c(F)cccc1Cl,1.1,0.9,-11,1.1,-7
Cc1ccc(C(=O)CC2(O)C(=O)N(CN3CCOCC3)c3ccccc32)cc1 (stereo unspecified),0.5,0.9,54*,0.9,8
CCOC(=O)c1cnn(-c2ccccc2)c1NC(=O)CSc1nnc(-c2cccs2)n1CC,0.9,1.4,8,1.1,-8
O=C(O)CNC(=O)c1ccc2c(c1)OCCO2,1,0.9,3,0.9,5
COc1cccc(C(=O)NCC(=O)n2nc(C)cc2C)c1,1.1,0.9,-6,1.2,-19
COc1ccc(S(=O)(=O)N2CCN(c3ccc4nnc(-c5ccccc5)n4n3)CC2)cc1,0.2,1.7,76*,0.1,87*
N#Cc1c2c(c(NCc3cccnc3)n3c1nc1ccccc13)CCC2,1,0.8,-3,0.7,34
COc1ccc(Br)cc1/C=N/NC(=O)c1nc(-c2ccccc2)n2c1CCCCC2,0.4,1.9,60*,0.5,45
CCSc1nnc(-c2cccnc2)n1Cc1ccco1,1,0.9,0,1,0
COc1ccc(CN(C#N)c2nc(SC)nc(N(C)C)n2)cc1,0.1,1.5,89*,1.4,-40
O=C(Cn1cc(C(=O)c2cccs2)c2ccccc21)NC1CCCCC1,0.5,0.7,55*,0.3,72*
CCCCn1c(=O)c2c(c3ccccc31)OCC(=O)N2,0.9,1,6,1.1,-12
COC(=O)NNC(=O)C(C)Oc1ccc(Cl)cc1Cl (stereo unspecified),0.9,1.1,13,1,-1
CCC(C)NC(=O)CN(c1ccc2c(c1)OCO2)S(=O)(=O)c1c(C)n[nH]c1C (stereo unspecified),0.2,2.2*,76*,0.5,52*
Cc1cccc(NC(=O)CN(C)S(=O)(=O)c2ccc(Br)cc2)n1,0,1,96*,0.9,7
Cc1sc2nc(SCC(=O)N(CCO)CCO)n(C3CCCCC3)c(=O)c2c1C,1,0.8,4,0.8,16
COc1ccc(NC(C)=O)c2nc(C)c(C)nc12,1,1,-2,0.8,22
Nc1ccc(CCS(N)(=O)=O)cc1,1,0.8,-1,1.1,-6
O=C(Nc1ccccc1)N(C1=NCCC1)c1ccc(OC(F)F)cc1,0.5,1,50*,0.2,79*
COC(=O)CSc1snnc1-c1ccc(Cl)cc1Cl,0.2,1,77*,0.6,36
